Screening results from PubChem BioAssay.
AmpC nodet inh – Promiscuous and Specific Inhibitors of AmpC Beta-Lactamase (assay without detergent) | AID 585, 2007 | 71,000 compounds, 1.8% hits | AmpC nitrocefin hydrolysis, absorbance 480 nm, no detergent | P00811 | Potency, µM (top dose mostly 28.7 µM), inactives show at the highest dose activity change, negative = inhibition; also: % of control where 0% means no effect
Target sequence (P00811 whole entry, looked up): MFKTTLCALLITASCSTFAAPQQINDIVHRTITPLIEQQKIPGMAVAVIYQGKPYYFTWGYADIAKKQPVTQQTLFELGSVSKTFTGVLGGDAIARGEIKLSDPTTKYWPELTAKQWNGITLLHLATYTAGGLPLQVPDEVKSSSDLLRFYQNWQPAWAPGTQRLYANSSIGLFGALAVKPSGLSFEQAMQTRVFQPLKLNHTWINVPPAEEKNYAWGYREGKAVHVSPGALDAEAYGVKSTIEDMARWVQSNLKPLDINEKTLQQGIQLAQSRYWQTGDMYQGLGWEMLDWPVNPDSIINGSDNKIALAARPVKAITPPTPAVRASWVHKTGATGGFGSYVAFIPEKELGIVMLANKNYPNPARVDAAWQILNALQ
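AmpC, 20 mM phosphate pH 7.0; 15 min cpd preinc, RT; start with nitrocefin (800 uM stock); A480 kinetic read, 20 s intervals, 4 min. No-enzyme wells = negative control.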
SmPrx2 inh – Schistosoma Mansoni Peroxiredoxins (Prx2); Schistosoma mansoni peroxiredoxin 2 (Prx2); S. mansoni Prx2 activity coupled to TGR/GSH (TGR is thioredoxin glutathione reductase), NADPH fluorescence loss, qHTS; 65,000 compounds, 0.07% hits; Potency, µM; AID 448, 2006
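Prx2 activity was followed as the loss of NADPH fluorescence (ex 365/em 450 nm), read every 30 sec for 8 min after H2O2 start. The enzyme mix (50 nM Prx2, 25 nM TGR, GSH, NADPH; pH 7.4 phosphate buffer) was incubated with compound for 15 min at room temperature first.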
AmpC det inh – Promiscuous and Specific Inhibitors of AmpC Beta-Lactamase (assay with detergent); P00811; purified AmpC, nitrocefin hydrolysis with detergent; Potency, µM (doses to about 28.7 µM), without a hit: at the highest dose activity change, negative = inhibition; 71,000 compounds, 0.09% hits; AID 584, 2007; active = well fitted curve in the direction sought with a large enough effect; inconclusive = small, poorly fitted or top-dose-only effect; also: % is scaled to controls: 0 for no effect and ±100 for the full control effect
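E. coli AmpC (5.3 nM) in 20 mM phosphate pH 7.0 with 0.01% Triton X-100, preincubated 15 min RT with compound; nitrocefin (2 uL of 800 uM stock) hydrolysis followed by 480 nm absorbance every 20 s over 4 min.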
LT uptake inh – qHTS Assay for Anthrax Lethal Toxin Internalization. 70,000 compounds, 0.67% hits. Cells, anthrax lethal toxin internalization, FRET ratio (460/530). Potency, µM (titrated, usually from 40 µM), inactives show at the top dose activity change, negative = inhibition, hits mostly inhibitors; also: % is scaled to controls: 0 for no effect and ±100 for the full control effect; nearly all actives have a fitted effect of over 50% in size
Numbers without * were called inactive; u = inconclusive; x = no result shown; ! = not active in a repeat; [ ] = dose if it differs, or a comment. Shown are actives, neighbours in structure and some others; about 2.4% of the full set was active somewhere. Unless noted, calls follow the shape of the full dose curve. Potency is read from the fitted curve at half-maximal effect.

SMILES	AmpC nodet inh	SmPrx2 inh	AmpC det inh	LT uptake inh
O[C@@H]1[C@@H]2c3cc4c(cc3CN3CCC(=C[C@@H]1O)[C@H]23)OCO4	-6%[12.8 µM]	>57	0%[12.8 µM]	-15%[3.58 µM]
Cc1ccccc1S(=O)(=O)Cc1ccc(C(=O)N2CCN(c3cccc(C)c3C)CC2)o1	85%	>57	-3%	u
OCCN1CCN(CCCN2c3ccccc3Sc3ccc(Cl)cc32)CC1	124%[12.8 µM]	>57	0%[12.8 µM]	25µM*!
O=C(C1CCCN1S(=O)(=O)c1cccc2cccnc12)N1CCc2ccccc21 (centres undefined)	39%	>57	9%	6%
CCc1ccc(-n2c(O)cnc2Nc2nc(C)cc(C)n2)cc1	4µM*[single pt active]	>57	10%	-27%
Cc1nc2ccccc2c2oc(C(=O)NCC3COc4ccccc4O3)cc12 (centres undefined)	117%	>57	8%	5µM*
COCCNS(=O)(=O)c1ccc(C2CNC(=O)C2)cc1 (centres undefined)	4µM*[single pt active]	>57	12%	10%
COc1cc([C@@H]2Oc3cc([C@H]4Oc5cc(O)cc(O)c5C(=O)[C@H]4O)ccc3O[C@H]2CO)ccc1O	-19%	>57	-6%	u
N#Cc1cccc(-c2nc(NCc3cccnc3)c3ccccc3n2)c1	0.63µM*	>57	10µM*	u
C[C@@H]1C[C@H](OC(=O)c2ccccc2O)CC(C)(C)C1	-14%[12.8 µM]	>57	-4%[12.8 µM]	u
Cc1ccc(C(=O)[C@@H]2[C@@H]3[C@@H](C(=O)[C@@H]4OC[C@H]3O4)[C@@H]3C=Cc4ccccc4N23)cc1	101%	>57	-5%	u
N=C1Sc2ccccc2C2=NCCCN12	-13%	>57	-1%	0.025µM*
COc1cccc(-c2ccc3ncnc(N4CCOCC4)c3c2)c1	u	>57	10µM*	-30%
O=C(Cn1c(-c2ccccc2)noc1=O)Nc1ccc(S(=O)(=O)N2CCOCC2)cc1	19%	>57	-8%	-5%
O=C(NCCC1=CCCCC1)c1ccc2c(=O)n3c(nc2c1)CCCCC3	104%	>57	4%	13µM*
COc1cc(NC(=O)c2nnn(Cc3ccc(SC)cc3)c2N)cc(OC)c1	4µM*[single pt active]	>57	11%	u
O=C(Nc1ccccc1)c1ccccc1O	-10%	>57	2%	-13%
CC(C)OC(=O)c1nnc(Cc2ccc(F)cc2)o1	9%	>57	13%	0%
CCN(CC)c1ccc(NC(=O)c2ccc(Br)o2)cc1	-6%	x	-4%	13µM*
Oc1ccc(Cl)cc1Sc1cc(Cl)ccc1O	-12%[5.75 µM]	>57	-3%[5.75 µM]	5µM*!
Cc1cccc(-n2c(Cc3cc(=O)[nH]c(=O)[nH]3)nnc2SCC(=O)NCC2CCCO2)c1 (centres undefined)	4µM*[single pt active]	>57	14%	2%
CCC(C)N(CCNC(=O)CC1Oc2ccc(C)cc2NC1=O)C1CCCCC1 (centres undefined)	7%	>57	8%	u
CCCC[C@@H]1C[C@H]1C(NC(=O)c1ccco1)c1ccc(-c2ccccc2)cc1 (some centres undefined)	13µM*[single pt active]	>57	-3%	-10%
CC1=C(C(=O)OC(C)C)C(c2cccs2)n2ncnc2N1 (centres undefined)	4µM*[single pt active]	>57	13%	u
c1ccc2cc(NCNc3ccc4ccccc4c3)ccc2c1	-15%[5.75 µM]	>57	11%[5.75 µM]	-12%[8 µM]
SMILES	AmpC nodet inh	SmPrx2 inh	AmpC det inh	LT uptake inh
Brc1ccccc1Cn1c(-c2cncs2)nc2ccccc21	58%	>57	12%	10µM*
Cc1ccccc1-c1cc(NCCN2CCOCC2)ncn1	11%	>57	12%	u
COc1ccc(C2CC(=O)N3CN(Cc4ccco4)CSC3=C2C#N)cc1 (centres undefined)	-4%	>57	-3%	u
O=[N+]([O-])c1cc(C(F)(F)F)cc([N+](=O)[O-])c1Cl	-3%	x	13%	0%
CN1CCN(CCCNC(=O)c2cc3c(-c4ccc(Cl)cc4)nn(C)c3s2)CC1	170%	>57	17%	6.3µM*
CCc1ccc(N(CC(=O)NC2CCCCC2)S(=O)(=O)c2c(C)noc2C)cc1	4µM*[single pt active]	>57	12%	-24%
CCn1c(SCC#N)nc2c(c1=O)C1(CCCC1)Cc1ccccc1-2	8%	>57	18%	10µM*
Cc1noc(C)c1C(=O)Nc1nc(C23CC4CC(CC(C4)C2)C3)cs1	0%	>57	-3%	10µM*
COc1ccc(-c2nc(CS(=O)CC(=O)NCC3CCCO3)c(C)o2)cc1 (centres undefined)	4µM*[single pt active]	>57	12%	9%
O=C(c1cc2ccccc2cc1OCC(O)CN1CCCCC1)N1CCCCC1 (centres undefined)	4µM*[single pt active]	>57	12%	-12%
CS(=O)(=O)Nc1cccc(-c2ccc3ncnc(NCCN4CCOCC4)c3c2)c1	17%	>57	7%	-9%
CC(C)CC(=O)N1CCN(Cc2cccc(F)c2)CC1	46%	x	14%	-2%
O=C(COc1ccccc1)Nc1cccc(-c2nnc(-c3ccccc3)o2)c1	-3%	>57	10%	10µM*
COc1cc2c(cc1OC)-c1c(O)c(OC)cc3c1[C@@H](C2)N(C)CC3	19%	>57	11%	-36%
CCOC(=O)N1CCN(c2c(NCCN3CCN(Cc4ccccc4)CC3)c(=O)c2=O)CC1	4µM*[single pt active]	>57	12%	-10%
CC(Sc1nc(-c2ccccc2)cc(C(F)(F)F)n1)C(=O)N1CCCC1 (centres undefined)	4µM*[single pt active]	>57	14%	-2%
O=C(COc1ccccc1F)c1ccc(O)cc1O	-14%	x	5%	-26%
COc1ccc(N2CCN(CCCNC(=O)CC3Oc4ccc(C)cc4NC3=O)CC2)cc1 (centres undefined)	4µM*[single pt active]	>57	13%	u
C=CCn1c(COc2ccccc2)nnc1SCc1ccc(C#N)cc1	36%	>57	9%	x
Cc1ccc(S(=O)(=O)n2nc(C)c(Br)c2C)c(C)c1C	-8%	>57	8%	13µM*
COc1ccc2ccccc2c1C1CC(=O)N2CN(C)CSC2=C1C#N (centres undefined)	26%	>57	-7%	-28%
Cc1ncc(CO)c2cc(S(=O)(=O)c3ccc(F)cc3)c(=O)oc12	4µM*[single pt active]	17*	13%	0%
CC1CCCCN1CCNC(=O)c1cc2c(-c3ccccc3F)nn(C)c2s1 (centres undefined)	4µM*[single pt active]	>57	10%	7.9µM*
COc1cc(OC)cc([C@H](CNc2ncnc3c2ncn3[C@@H]2O[C@@H](CO)[C@H](O)[C@@H]2O)c2ccccc2C)c1	156%	>57	-4%	-5%
Clc1cccc(-c2nc(-c3ccccn3)no2)c1	11%	>57	-1%	-4%
Cc1ccnc(NC2c3ccccc3C(=O)N2Cc2ccccc2Cl)c1 (centres undefined)	4µM*[single pt active]	>57	12%	-6%
CC(C)CN(CCCNC(=O)CC1Oc2ccccc2NC1=O)CC(C)C (centres undefined)	-10%	>57	-7%	-3%
N#CC1(O)CCCCC1	-1%	x	9%	-7%
Cc1cc(C)n2nc(SCC(=O)Nc3c(C)nn(-c4ccccc4)c3C)nc2n1	22%	>57	-4%	-7%
COc1ccc(S(=O)(=O)c2c(N)n(Cc3ccco3)c3nc4ccccc4nc23)cc1	13µM*	>57	-1%	u
